Bioassay records as filed in PubChem.
Compounds with a hit are over-represented: about 2.3% of the library has one in this group of screens.
CHT PAM – CHT positive allosteric modulators, primary screen, cell-based, membrane potential dye, choline EC20; High affinity choline transporter 1 (Homo sapiens), Q9GZV3; CHT-expressing cells; hits give high values; LV-AA mutant CHT in HEK293 cells; B-score at 10 µM; 310,000 tested, 0.49% active; AID 488977, 2010;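 active means initial fluorescence not abnormally high and integrated response B-score, plate-corrected, over 3 SD above library mean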
Target sequence (Q9GZV3 whole entry, looked up): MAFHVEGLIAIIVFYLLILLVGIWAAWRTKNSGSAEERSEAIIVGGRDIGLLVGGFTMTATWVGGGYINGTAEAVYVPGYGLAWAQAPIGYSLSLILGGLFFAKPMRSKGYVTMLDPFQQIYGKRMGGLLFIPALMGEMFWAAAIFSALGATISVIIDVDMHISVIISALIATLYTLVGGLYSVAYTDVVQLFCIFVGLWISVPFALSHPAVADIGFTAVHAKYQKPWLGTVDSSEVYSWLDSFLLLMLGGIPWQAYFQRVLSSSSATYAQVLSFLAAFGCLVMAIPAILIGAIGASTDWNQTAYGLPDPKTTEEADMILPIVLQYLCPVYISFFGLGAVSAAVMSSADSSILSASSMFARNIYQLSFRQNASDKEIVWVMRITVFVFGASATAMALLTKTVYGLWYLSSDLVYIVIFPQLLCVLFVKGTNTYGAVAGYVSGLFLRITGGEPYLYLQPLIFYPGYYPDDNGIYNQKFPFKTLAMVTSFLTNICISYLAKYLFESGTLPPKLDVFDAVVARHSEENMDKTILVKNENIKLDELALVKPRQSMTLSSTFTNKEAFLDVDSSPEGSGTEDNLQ
TMEM16A act – TMEM16A chloride channel activators or potentiators, primary screen, cell-based, HTS; HEK293 TMEM16A/YFP-H148Q/I152L, iodide quench fluorescence; hits give low values; B-score at 10 µM; 340,000 tested, 0.3% active; AID 623877, 2012;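 active means fluorescence-ratio B-score plate-corrected deviation score at least 3 library SD below zero, with starting fluorescence score within 5 deviations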;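 further: channel opened by trigger with iodide after compound preincubation; score built on the fluorescence ratio of max minus min over baseline; more negative score means more quench and so TMEM16A activation or potentiation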
TMEM16A inh – TMEM16A chloride channel inhibitors, primary screen, cell-based, HTS | HEK293 TMEM16A/YFP iodide influx fluorescence, ionomycin | normalized B-score (activity score, 25-100; higher = stronger inhibition) at 10 µM | 310,000 tested, 1.2% active | AID 588511, 2011;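 active means ratio plate-corrected score three or more library SD toward inhibition, starting fluorescence score within five deviations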;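 further: score derived from kinetic fluorescence span divided by baseline fluorescence per well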
CHT inh – inhibitors of human choline transporter CHT. High affinity choline transporter 1 (Homo sapiens), Q9GZV3. CHT-expressing cells, membrane potential dye, choline response; hits give low values. B-score at 10 µM. 310,000 tested, 0.86% active. AID 488975, 2010;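 active means B-score over 3 SD under the library average, and starting fluorescence ratio not unusually high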;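 further: choline stimulus applied at its EC90 after an EC20 pre-addition; B-score computed on integrated fluorescence ratio after choline addition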
CHT inh conf – CHT inhibitors, confirmation, cell-based, membrane potential dye, duplicate; 2,400 tested, 70% active; shares compounds with CHT inh; CHT activity remaining % of control (hits give low values), % at 10 µM; CHT-expressing cells, choline membrane potential dye; LV-to-AA substituted CHT, HEK293 cells;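 active means choline transporter activity left, mean of duplicates at 10 µM, below buffer-only control mean minus 3 SD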;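 further: depolarization triggered by choline at its EC90 following an EC20 pre-addition; 0% = hemicholinium-3 full block and 100% = buffer-only control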
HEK293 MPD ctr – membrane potential effects in parental HEK293, counter-screen for CHT inhibitor project, cell-based, membrane potential dye; 2,400 tested, 4% active; choline response; active = decrease or increase beyond buffer ±3SD; membrane potential ratio readout (active if shifted either direction beyond buffer ±3SD; no single direction) at 10 µM; shares compounds with CHT inh;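 further: parental cells lack the transporter so any hit is non-specific; ratio is peak minus trough fluorescence over baseline after EC90 choline challenge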
An asterisk follows results filed as active; i = inactive; . = no result given.

SMILES	CHT PAM	TMEM16A act	TMEM16A inh	CHT inh	CHT inh conf	HEK293 MPD ctr
Cc1cccc(NC2=C(NCCO)C(=O)c3ccccc3C2=O)c1	i	i	i	-7.71*	45.4%*	2.52*
C=CCSCC1Nc2cc(Cl)c(S(N)(=O)=O)cc2S(=O)(=O)N1 (configuration not stated)	i	i	i	i	.	.
CC(=O)c1ccc(OC(=O)C(CCS(C)(=O)=O)N2C(=O)c3ccccc3C2=O)cc1 (configuration not stated)	i	i	i	i	.	.
COc1ccccc1NS(=O)(=O)c1ccc(C)c(C(=O)NCC(c2ccco2)N2CCCCC2)c1 (configuration not stated)	i	i	i	-16.1*	-4.8%*	i
CC1CCCCC1NC(=O)CN1CCN(Cc2ccccc2Cl)C1=O (configuration not stated)	i	i	i	i	.	.
CCN1C[C@@H]2[C@@H]3C(=O)N(C)C(=O)[C@@H]3[C@](C)(C1=O)N2C(=O)c1ccc(Br)cc1	.	i	.	.	.	.
CC1CCCC(NC(=O)COC(=O)c2cc(=O)[nH]c3ccccc23)C1C (configuration not stated)	.	i	.	.	.	.
O=[N+]([O-])c1cc(Br)cc(C=Nc2ccc3c(c2)OCO3)c1O	i	i	i	-7.99*	31.9%*	i
CC(C)C(=O)Nc1cccc(NC(=O)c2ccc(Cl)cc2Cl)c1	i	i	i	-9.43*	42.9%*	i
CCOC(=O)c1c(-c2ccccc2)c[nH]c1C	.	i	.	.	.	.
Cc1nccn1CC1CCc2c(c3ccccc3n2C)C1=O (configuration not stated)	i	i	i	-6.66*	7.4%*	i
CC(=O)c1c(C)[nH]c(C(=O)CSc2nnc(-c3ccccc3)n2Cc2ccc3c(c2)OCO3)c1C	i	i	i	i	.	.
COc1ccc(C(=O)N2CCCCCCC2)cc1OC1CCN(C(C)C)CC1	i	i	i	i	.	.
COC(=O)CSc1nc(-c2ccc(C)cc2)c2c(c1C#N)CCCC2	i	i	i	i	.	.
N#CCSc1nc2sccc2c(=O)n1-c1ccccc1	i	i	i	-5.53*	i	i
CCOC(=O)C1(Cc2ccc(OC)cc2)CCN(C(=O)c2cncs2)CC1	i	i	i	-7.06*	i	i
Nc1c(S(=O)(=O)c2ccccc2)c2nc3ccccc3nc2n1CCN1CCOCC1	i	i	i	i	.	.
Cc1ccc(C(=O)NNC(=O)c2ccccc2O)cc1S(=O)(=O)N1CCCCC1	i	i	i	i	.	.
Cc1ccc(S(=O)(=O)CCC(=O)OCC(=O)c2c(N)n(CC(C)C)c(=O)n(C)c2=O)cc1	i	i	i	i	.	.
O=C(CSc1ccccc1)NNC(=O)c1ccncc1	.	i	.	.	.	.
Fc1ccccc1C1c2cccn2CCN1C(=S)Nc1cccc(Br)c1 (configuration not stated)	i	i	i	i	.	.
CC(C)(C)c1ccc(Cn2c(=O)cnc3ccccc32)cc1	i	i	i	i	.	.
CC1CCCCC1NC(=O)c1ccc(S(=O)(=O)N2CCCC2)cc1 (configuration not stated)	i	i	i	-5.36*	7.2%*	i
Cc1ccc(C)c(N(C)S(=O)(=O)c2cccc3nsnc23)c1	i	i	i	-5.22*	i	i
CCN(CC)CCCNC(=O)c1cn(CC)c2ccc(S(=O)(=O)N(C)C3CCCCC3)cc2c1=O	i	i	i	-5.73*	60.7%*	i
SMILES	CHT PAM	TMEM16A act	TMEM16A inh	CHT inh	CHT inh conf	HEK293 MPD ctr
CC1=C(C(=O)NC(C)C)C2(CCC(C)CC2)OC1=O (configuration not stated)	i	i	25*	-6.24*	65.7%*	i
CC(C)CN(C(=O)C1CCC1)c1c(N)n(Cc2ccccc2)c(=O)[nH]c1=O	.	i	.	.	.	.
Clc1ccc(-c2cc(C3CCNCC3)[nH]n2)cc1	i	i	i	i	.	.
Cn1ccnc1SCC(=O)Nc1ccc2nc(SCC(=O)NC3CC3)sc2c1	i	.	i	-16*	20.5%*	i
Cc1ccc2c(c1)N(S(=O)(=O)c1ccc(CN3C(=O)c4cccnc4C3=O)s1)CCO2	i	i	i	-5.21*	69.2%*	i
CCCc1cc(NCC2CCCO2)n2c(nc3ccccc32)c1C#N (configuration not stated)	i	i	i	-6.93*	43.2%*	i
CC(=O)Oc1ccccc1C(=O)C=Cc1cccc([N+](=O)[O-])c1	.	i	.	.	.	.
COc1ccc(OC)c(NC(=O)CSc2ncnc3sc(C)cc23)c1	.	i	.	.	.	.
Cc1ccc(Cl)c2c1=NC(=O)C=2c1[nH]c(=S)[nH]c1O	i	i	i	-5.78*	i	i
O=c1[nH]c(=O)n(Cc2ccco2)c2c1C(C(F)(F)F)(C(F)(F)F)N=C(CCc1ccccc1)N2	i	i	i	i	.	.
N#Cc1nc(Cc2cccc3ccccc23)oc1NCCCN1CCOCC1	i	i	i	-5.7*	69.1%*	i
CCOC(=O)c1c(C)c(C(=O)N2CCc3ccccc3C2)c(C)n1CC	i	i	i	-5.84*	38.6%*	i
CCOC(=O)C1CCCN(C(=O)c2csc(-c3ccc4c(c3)CCO4)n2)C1 (configuration not stated)	i	i	i	-7.23*	56.5%*	i
COCC(C)N1CCC(Oc2cccc(C(=O)NCCc3ccccc3)c2)CC1 (configuration not stated)	i	i	i	-10.1*	14.2%*	i
CC(NCc1ccc(F)cc1)C(=O)Nc1cc(S(=O)(=O)N2CCCCC2)ccc1Cl (configuration not stated)	i	i	i	-5.77*	50.3%*	i
Cc1ccc(NC(=O)CN(C)C(=O)COC(=O)CNS(=O)(=O)c2ccc(Br)cc2Cl)cc1	i	-8.12*	i	-6.27*	66.5%*	i
Cc1ccc(NC(=O)CSc2ccccc2)cc1S(=O)(=O)N1CCOCC1	.	i	.	.	.	.
